# Reference: PubChem BioAssay (NCATS)
# Values joined by “and” are separate entries in the source; they are usually repeats but may differ in a detail not shown here. Equal entries are not always repeated. Results filed as inconclusive are left out. Entries that show only a call come without a potency. Active and inactive are the calls of the source. Unless noted, calls follow the shape of the dose curve; as a rule, active = well fitted curve in the direction sought with a large enough effect; inconclusive = small, poorly fitted or top-dose-only effect, or another doubt; inactive = no such curve, though single readings can be large; an effect the other way counts as inactive or inconclusive.
# Tests used:
# [1] = target: Voltage-gated inwardly rectifying potassium channel KCNH2 (Homo sapiens) (UniProt Q12809); assay: qHTS Assay for Small Molecule Inhibitors of the Human hERG Channel Activity (AID 588834);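 also: lower thallium flux fluorescence means stronger hERG block; nearly all actives have a fitted effect of over 50% in size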; also: potency is read from the fitted curve at half-maximal effect
# Sequence of Voltage-gated inwardly rectifying potassium channel KCNH2 (Homo sapiens) (Q12809 whole entry, looked up): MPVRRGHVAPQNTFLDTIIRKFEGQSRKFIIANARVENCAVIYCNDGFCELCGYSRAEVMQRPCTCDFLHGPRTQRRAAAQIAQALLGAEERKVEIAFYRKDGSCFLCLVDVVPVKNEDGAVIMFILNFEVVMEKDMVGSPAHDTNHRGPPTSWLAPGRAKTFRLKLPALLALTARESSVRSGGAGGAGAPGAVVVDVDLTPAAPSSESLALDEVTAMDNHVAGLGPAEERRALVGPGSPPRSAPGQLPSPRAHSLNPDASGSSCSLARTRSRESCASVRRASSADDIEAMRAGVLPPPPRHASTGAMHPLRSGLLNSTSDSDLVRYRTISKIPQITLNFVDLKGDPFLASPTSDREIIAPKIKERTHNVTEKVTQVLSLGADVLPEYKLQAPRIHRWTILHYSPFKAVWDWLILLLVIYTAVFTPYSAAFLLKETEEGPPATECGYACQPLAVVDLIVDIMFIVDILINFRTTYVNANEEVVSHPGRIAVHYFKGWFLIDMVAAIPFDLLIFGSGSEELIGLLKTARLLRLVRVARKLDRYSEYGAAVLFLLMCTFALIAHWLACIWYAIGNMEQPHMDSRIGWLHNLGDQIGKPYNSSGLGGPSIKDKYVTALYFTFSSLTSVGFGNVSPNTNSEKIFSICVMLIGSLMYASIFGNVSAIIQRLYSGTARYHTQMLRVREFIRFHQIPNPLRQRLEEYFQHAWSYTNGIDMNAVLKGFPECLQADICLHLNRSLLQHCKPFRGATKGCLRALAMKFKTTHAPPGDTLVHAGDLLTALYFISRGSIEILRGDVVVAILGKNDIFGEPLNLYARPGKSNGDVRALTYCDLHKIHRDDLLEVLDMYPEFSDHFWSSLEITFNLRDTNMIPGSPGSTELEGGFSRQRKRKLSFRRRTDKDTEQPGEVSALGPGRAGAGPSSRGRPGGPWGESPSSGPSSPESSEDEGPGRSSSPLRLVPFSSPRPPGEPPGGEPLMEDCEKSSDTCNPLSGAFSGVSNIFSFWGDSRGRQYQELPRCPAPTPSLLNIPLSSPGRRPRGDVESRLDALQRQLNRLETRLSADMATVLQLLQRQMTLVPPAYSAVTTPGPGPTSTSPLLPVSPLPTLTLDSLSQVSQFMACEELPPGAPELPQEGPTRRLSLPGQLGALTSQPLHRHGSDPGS
# How it was run: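 hERG-BacMam U2OS, 2000 cells/well; 0.7X FluxOR loading 1 hr RT dark; cpd ~10 min 37 °C; stim buffer; FDSS fluorescence 2 min @ 1 s; AC50 Hill fit.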
# [2] = target: Retinoic acid receptor RXR-alpha (Homo sapiens) (UniProt P19793); assay: qHTS assay for small molecule agonists of retinoid X receptor alpha signaling (AID 588544; calls by dose curve)
# Sequence of Retinoic acid receptor RXR-alpha (Homo sapiens) (P19793 whole entry, looked up): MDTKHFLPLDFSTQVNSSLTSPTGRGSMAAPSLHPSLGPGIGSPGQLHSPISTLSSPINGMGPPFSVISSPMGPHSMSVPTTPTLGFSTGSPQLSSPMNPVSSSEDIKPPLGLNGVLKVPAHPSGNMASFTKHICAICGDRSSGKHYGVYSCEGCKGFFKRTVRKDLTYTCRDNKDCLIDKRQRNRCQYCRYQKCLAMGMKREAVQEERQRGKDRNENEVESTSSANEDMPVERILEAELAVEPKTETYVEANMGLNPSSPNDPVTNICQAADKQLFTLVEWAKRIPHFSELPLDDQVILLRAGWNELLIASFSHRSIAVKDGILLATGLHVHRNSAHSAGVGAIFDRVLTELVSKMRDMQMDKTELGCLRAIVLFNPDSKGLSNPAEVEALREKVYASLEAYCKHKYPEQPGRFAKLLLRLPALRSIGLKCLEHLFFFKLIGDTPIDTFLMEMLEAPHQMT
# [3] = target: Thyroid hormone receptor beta (Homo sapiens) (UniProt P10828); assay: qHTS assay for small molecule agonists of thyroid hormone receptor beta signaling (AID 588545; calls by dose curve)
# Sequence of Thyroid hormone receptor beta (Homo sapiens) (P10828 whole entry, looked up): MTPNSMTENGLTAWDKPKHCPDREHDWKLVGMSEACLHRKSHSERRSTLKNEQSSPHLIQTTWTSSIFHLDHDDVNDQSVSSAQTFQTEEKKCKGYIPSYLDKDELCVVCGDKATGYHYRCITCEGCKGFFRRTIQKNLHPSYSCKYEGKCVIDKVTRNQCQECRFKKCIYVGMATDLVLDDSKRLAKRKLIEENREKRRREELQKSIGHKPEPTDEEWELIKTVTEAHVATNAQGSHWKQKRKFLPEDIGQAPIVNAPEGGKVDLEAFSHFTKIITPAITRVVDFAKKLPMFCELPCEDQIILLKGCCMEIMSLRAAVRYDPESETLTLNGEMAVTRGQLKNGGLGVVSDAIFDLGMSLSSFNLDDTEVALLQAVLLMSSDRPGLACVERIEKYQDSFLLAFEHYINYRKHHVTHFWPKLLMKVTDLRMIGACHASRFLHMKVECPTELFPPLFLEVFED
# How it was run: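 Efficacy and EC50 values derive from Hill fits of qHTS titration data, normalized to 10 nM T3 and DMSO-only wells. HEK 293 reporter cells were stimulated for 18 hrs at 37 C, with beta-lactamase activity measured by CCF4 fluorescence.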
# [4] = qHTS assay for small molecule antagonists of retinoid X receptor alpha signaling (AID 588546; active = well fitted inhibition curve with a large enough effect in the signal ratio, with a control signal flat, not every such curve was filed as active; the % refers to the signal ratio;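 also: cells stimulated with 9-cis-retinoic acid as agonist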); conditions: HEK293T RXRa-UAS-bla, beta-lactamase ratio, antagonist mode; measured here: W530 green channel, cytotoxicity proxy
# How it was run: (§1)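 Beta-lactamase reporter inhibition, read as CCF4 fluorescence ratio (ex 405, em 460/530 nm) after 2 h at RT. HEK293T UAS-bla cells, 2500/well, were stimulated with 9-cis-RA at 500 or 100 nM final alongside test compound for 18 h at 37 C.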
# [5] = target: Retinoic acid receptor RXR-alpha (Homo sapiens) (UniProt P19793); assay: as above; conditions: HEK293T RXRa-UAS-bla, beta-lactamase ratio, antagonist mode
# How it was run: as §1
# [6] = target: Thyroid hormone receptor beta (Homo sapiens) (UniProt P10828); assay: qHTS assay for small molecule antagonists of thyroid hormone receptor beta signaling (AID 588547; active = well fitted inhibition curve with a large enough effect in the signal ratio, with a control signal flat, not every such curve was filed as active; the % refers to the signal ratio;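 also: cells stimulated with 0.4 nM T3 agonist during compound exposure; series mostly up to about 77 µM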); conditions: TR-UAS-bla HEK293, beta-lactamase ratio, antagonist mode, 18 h
# How it was run: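 TR-UAS-bla GripTite HEK293 cells in 2% charcoal/dextran FBS medium were preincubated 4 h at 37 C, given compound (0.59 nM to 92 uM) plus 0.4 nM T3 (final) for 18 h, then CCF4 for 2 h at RT; Hill fit gave IC50.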
# [7] = target: Luciferin 4-monooxygenase (Photinus pyralis) (UniProt P08659); assay: Biochemical firefly luciferase enzyme assay for NPC (AID 624030); also: nearly all actives have a fitted effect of over 70% in size; also: potency is read from the fitted curve at half-maximal effect
# Sequence of Luciferin 4-monooxygenase (Photinus pyralis) (P08659 whole entry, looked up): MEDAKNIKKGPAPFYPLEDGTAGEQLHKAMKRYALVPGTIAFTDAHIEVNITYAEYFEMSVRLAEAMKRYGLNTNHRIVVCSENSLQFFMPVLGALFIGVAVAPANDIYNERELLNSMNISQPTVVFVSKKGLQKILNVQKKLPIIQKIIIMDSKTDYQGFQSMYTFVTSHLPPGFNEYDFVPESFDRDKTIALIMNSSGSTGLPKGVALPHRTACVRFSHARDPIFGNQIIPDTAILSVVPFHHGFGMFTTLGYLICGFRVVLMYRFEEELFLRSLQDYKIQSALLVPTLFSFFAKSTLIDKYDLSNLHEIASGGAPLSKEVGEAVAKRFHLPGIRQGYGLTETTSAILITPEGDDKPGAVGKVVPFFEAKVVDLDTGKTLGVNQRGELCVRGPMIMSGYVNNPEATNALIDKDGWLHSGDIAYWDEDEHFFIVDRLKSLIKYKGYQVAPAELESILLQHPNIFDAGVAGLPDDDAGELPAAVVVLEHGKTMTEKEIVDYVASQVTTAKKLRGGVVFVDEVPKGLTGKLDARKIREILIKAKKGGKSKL
# How it was run: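 Counter-screen for direct inhibition of the luciferase enzyme by approved-drug library compounds, run at 10 nM enzyme in 50 mM Tris acetate (final). Luminescence was read within 5 min of enzyme-buffer addition and normalized to PTC124 versus DMSO (0%).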
# [8] = S16 Schwann cell viability assay (CellTiter-Glo assay) (AID 624031); also: nearly all actives have a fitted effect of over 70% in size; also: potency is read from the fitted curve at half-maximal effect
# How it was run: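 Native S16 Schwann cells (rat), serum-containing medium, overnight attachment then 24 h drug exposure at 37 °C/5% CO2. CellTiter-Glo ATP signal; normalized to cell-free and vehicle wells.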
# [9] = S16 Schwann cell PMP22 intronic element firefly luciferase assay (AID 624032); also: nearly all actives have a fitted effect of over 30% in size; also: potency is read from the fitted curve at half-maximal effect
# How it was run: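 Rat S16 Schwann cells stably carrying a PMP22 intronic element-driven Fluc reporter were seeded overnight, then exposed to compounds for 24 h at 37 °C. Luminescence was normalized to PTC124 (positive control) and DMSO (0% activity).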
# [10] = S16 Schwann cell PMP22 intronic element beta-lactamase assay (AID 624044; calls by dose curve; also: nearly all actives have a fitted effect of over 15% in size; also: potency is read from the fitted curve at half-maximal effect)
# How it was run: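 Rat S16 Schwann cells with beta-Lac driven by a PMP22 intronic element, compound-treated 24 h at 37 °C. LiveBLAzer FRET B/G read: 460 nm normalized to potassium clavulanate vs DMSO; 535 nm FRET as viability; concentration-effect curves classified.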
compound,measurement,setting,value
C[C@@H]1C[C@H]2[C@@H]3CCC4=CC(=O)C=C[C@]4(C)[C@@]3(Cl)[C@@H](O)C[C@]2(C)[C@@]1(OC(=O)c1ccco1)C(=O)CCl,Potency,[1],5.01 µM (active)
O=C(O)c1cc(=O)[nH]c(=O)[nH]1,outcome,[2],inactive
same,outcome,[3],inactive
same,max response,[4],2.15%
same,max response,[5],5.81% (inactive)
same,activity change % (negative = inhibition),[6],1.95% (inactive)
same,Potency,[1],inactive
same,Potency,[7],inactive
same,Potency,[8],inactive
same,Potency,[9],inactive
NNC(=O)c1ccncc1,outcome,[2],inactive
same,outcome,[3],inactive
same,max response,[4],1.75%
same,max response,[5],3.12% (inactive)
same,activity change % (negative = inhibition),[6],10.5% (inactive)
same,Potency,[7],inactive
CC[C@H](NC(C)C)[C@H](O)c1ccc(O)c2[nH]c(=O)ccc12,Potency,[1],inactive
same,Potency,[7],inactive
same,Potency,[8],inactive
same,Potency,[9],inactive
same,Potency,[10],inactive
Nc1[nH]c(=O)ncc1F,Potency,[1],inactive
same,Potency,[7],inactive
same,Potency,[8],inactive
same,Potency,[9],inactive
CC(C)(Sc1cc(C(C)(C)C)c(O)c(C(C)(C)C)c1)Sc1cc(C(C)(C)C)c(O)c(C(C)(C)C)c1,Potency,[1],inactive
same,Potency,[7],inactive
same,Potency,[8],inactive
same,Potency,[9],inactive
CCOC(=O)[C@H](CCc1ccccc1)N[C@H]1CS[C@H](c2cccs2)CN(CC(=O)O)C1=O,Potency,[1],inactive
same,Potency,[7],inactive
same,Potency,[8],inactive
same,Potency,[9],inactive
same,Potency,[10],inactive
O=C(O)CCn1c2c(c3ccccc31)C[C@H](NS(=O)(=O)c1ccc(F)cc1)CC2,Potency,[1],inactive
same,Potency,[7],inactive
same,Potency,[8],inactive
same,Potency,[9],inactive
CCC(C)(C)c1ccc(CC(C)CN2C[C@@H](C)O[C@@H](C)C2)cc1 (stereo partly drawn),Potency,[1],12.6 µM (active)
same,Potency,[7],inactive
same,Potency,[8],inactive
same,Potency,[9],inactive
same,Potency,[10],inactive
N[C@@H](C(=O)N[C@@H]1C(=O)N2C(C(=O)O)=C(Cl)CS[C@H]12)c1ccccc1,Potency,[1],inactive
same,Potency,[7],inactive
same,Potency,[8],inactive
same,Potency,[9],inactive
Nc1ccc(S(=O)(=O)Nc2ccccn2)cc1,Potency,[1],inactive
same,Potency,[7],inactive
same,Potency,[8],inactive
same,Potency,[9],inactive
same,Potency,[10],inactive
CCOCC(O)COc1ccc(NC(=O)CC[S+](C)C)cc1 (stereo not drawn),Potency,[1],inactive
same,Potency,[7],inactive
same,Potency,[8],inactive
same,Potency,[9],inactive
CCn1cc(C(=O)O)c(=O)c2cc(F)c(N3CCNCC3)nc21,Potency,[1],inactive
same,Potency,[7],inactive
same,Potency,[8],inactive
same,Potency,[9],inactive
CNC(=O)c1cc(Oc2ccc(NC(=O)Nc3ccc(Cl)c(C(F)(F)F)c3)cc2)ccn1,Potency,[1],7.08 µM (active)
same,Potency,[7],inactive
same,Potency,[9],12.8 µM (active)
same,Potency,[10],15.8 µM (active)
COc1ncnc(NS(=O)(=O)c2ccc(N)cc2)c1OC,Potency,[1],inactive
same,Potency,[7],inactive
same,Potency,[8],inactive
same,Potency,[9],inactive
O=c1oc2c(O)c(O)cc3c(=O)oc4c(O)c(O)cc1c4c23,Potency,[1],inactive
same,Potency,[7],36.1 µM (active)
same,Potency,[8],inactive
same,Potency,[9],inactive
CNNCc1ccc(C(=O)NC(C)C)cc1,Potency,[1],inactive
same,Potency,[7],inactive
same,Potency,[9],inactive
C[C@@H](NCCCc1cccc(C(F)(F)F)c1)c1cccc2ccccc12,Potency,[1],11.2 µM (active)
same,Potency,[7],inactive
same,Potency,[8],12.8 µM (active)
same,Potency,[9],14.4 µM (active)
same,Potency,[10],inactive
CC(C)OC(=O)C(C(=O)OC(C)C)=C1SC=CS1,Potency,[1],inactive
same,Potency,[7],inactive
same,Potency,[8],inactive
same,Potency,[9],inactive
same,Potency,[10],inactive
Nc1nc(N)c2nc(CNc3ccc(C(=O)NC(CCC(=O)O)C(=O)O)cc3)cnc2n1 (stereo not drawn),Potency,[1],inactive
same,Potency,[7],inactive
same,Potency,[8],inactive
same,Potency,[10],inactive
COC(=O)Nc1nc2ccc(C(=O)c3ccccc3)cc2[nH]1,Potency,[1],inactive
same,Potency,[7],inactive
same,Potency,[8],inactive
same,Potency,[9],inactive
COc1c(N2CCNC(C)C2)c(F)cc2c(=O)c(C(=O)O)cn(C3CC3)c12 (stereo not drawn),Potency,[1],inactive
same,Potency,[7],inactive
same,Potency,[8],inactive
same,Potency,[9],inactive
O=NN(CCCl)C(=O)NC1CCCCC1,Potency,[1],inactive
same,Potency,[7],inactive
same,Potency,[8],inactive
same,Potency,[9],inactive
same,Potency,[10],inactive
CNS(=O)(=O)Cc1ccc2[nH]cc(CCN(C)C)c2c1,Potency,[1],inactive
same,Potency,[7],inactive
same,Potency,[8],inactive
same,Potency,[9],inactive
C#CCN[C@@H]1CCc2ccccc21,Potency,[1],inactive
same,Potency,[7],inactive
same,Potency,[8],inactive
same,Potency,[9],inactive
O=P(O)(O)C(O)(Cc1cccnc1)P(=O)(O)O,Potency,[1],inactive
same,Potency,[7],inactive
same,Potency,[8],inactive
same,Potency,[9],inactive
CN1CCN(c2c(F)cc3c(=O)c(C(=O)O)cn4c3c2OCN4C)CC1,Potency,[1],inactive
same,Potency,[7],inactive
same,Potency,[8],inactive
same,Potency,[9],inactive
Nc1nc(N)nc(-c2cc(Cl)ccc2Cl)n1,Potency,[1],inactive
same,Potency,[7],inactive
same,Potency,[8],inactive
same,Potency,[9],inactive
Cc1oc(=O)oc1CN1CCN(c2cc3c(cc2F)c(=O)c(C(=O)O)c2n3C(C)S2)CC1 (stereo not drawn),Potency,[1],inactive
same,Potency,[7],inactive
same,Potency,[8],inactive
same,Potency,[9],inactive
COc1cccc(N(C)C(=S)Oc2ccc3c(c2)CCCC3)n1,Potency,[1],3.16 µM (active)
same,Potency,[7],inactive
same,Potency,[10],inactive
O=S(=O)(O)CCS,Potency,[1],inactive
same,Potency,[7],inactive
same,Potency,[8],inactive
same,Potency,[9],inactive
same,Potency,[10],inactive
COc1cnc(NS(=O)(=O)c2ccc(N)cc2)nc1,Potency,[1],inactive
same,Potency,[7],inactive
same,Potency,[8],inactive
same,Potency,[9],inactive
